The target of experiment [1] is Metallo-beta-lactamase type 2 (Klebsiella pneumoniae) (UniProt C7C422). Nature of the experiment: qHTS to identify inhibitors of the New Delhi Metallo-beta-lactamase (NDM): assay validation screen against the NCATS LOPAC Collection (AID 1794843). Also: % is scaled to controls: 0 for no effect and ±100 for the full control effect. Summed up: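 Absorbance at 485 nm from nitrocefin turnover (50 uM solution added), read at plateau, gives the read-out. Compounds in DMSO were incubated first with 2 nM final NDM-1 in pH 7.0 HEPES buffer containing 1 uM ZnSO4 and 0.01% Tween20.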
Background: qHTS replaces the single test concentration by a dilution series.

The target of experiment [2] is Glutathione peroxidase 1 (Homo sapiens) (UniProt P07203). Nature of the experiment: Primary qHTS Assay for Inhibitors of Recombinant Selenoprotein Glutathione Peroxidase 1 (GPX1) (AID 1845191). Also: nearly all actives have a fitted effect of over 65% in size. Summed up: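 GR-coupled assay: compounds preincubated 30 min at room temperature with GPX1, then reaction started with CHP; final 10 nM GPX1, 1 mM GSH, 0.5 mM CHP, 0.5 mM NADPH, 100 nM GR, 0.01% BSA, pH 7.5 Tris buffer. NADPH fluorescence (340/450 nm) read at 0 and 15 min.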

The target of experiment [3] is Phospholipid hydroperoxide glutathione peroxidase GPX4 (Homo sapiens) (UniProt P36969). Nature of the experiment: Primary qHTS Assay for Inhibitors of Recombinant Selenoprotein Glutathione Peroxidase 4 (GPX4) (AID 1845192). Also: nearly all actives have a fitted effect of over 65% in size. Summed up: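 GR-coupled assay: recombinant GPX4 preincubated 30 min with compound at room temperature; final 200 nM GPX4, 1 mM GSH, 0.5 mM cumene hydroperoxide, 0.5 mM NADPH, 100 nM GR, 0.01% BSA, pH 7.5 Tris. NADPH fluorescence (340/450 nm) read at 0 and 15 min.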

Experiment [4] addresses Luciferin 4-monooxygenase (Photinus pyralis) (UniProt P08659). Put plainly: Primary firefly luciferase (FLuc) qHTS assay for identification of artifact compounds. (AID 1845220).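 Also: plate controls were DMSO vehicle for no effect and no enzyme for full effect; nearly all actives have a fitted effect of over 60% in size.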 Summed up:
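Titrated compounds were incubated 15 min at RT, protected from light, with luciferin and ATP at 10 uM; reaction started with 10 nM FLuc, luminescence imaged at 5 min, and concentration-response fitted by Hill equation.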

Experiment [5] relates to Nanoluciferase (engineered Oplophorus gracilirostris luciferase). Put plainly: Primary Nanoluciferase (NLuc) qHTS assay for identification of artifact compounds. (AID 1845222).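 Also: NLuc secreted into diluted conditioned medium of S16 cells; 0% = DMSO and -100% = no enzyme.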 An outline of the steps:
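qHTS format, against NLuc in S16 cell-conditioned medium. Nano-Glo substrate 1:100 was added after 15 min at room temperature. Luminescence was taken after a further 5 min.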

Experiment [6] in a line: Primary redox qHTS assay for identification of artifact compounds. (AID 1845223). Summed up:
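Amplex Red (25 uM) and HRP (250 mU/mL) in HBSS, with compounds for 15 min, then 250 uM DTT for 30 min, room temperature, dark. Fluorescence 525/598 nm read; normalized to DMSO and 10 uM DA3003; Hill fit.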

Experiment [7] is described as follows: Quantitative High-Throughput drug screen in 47 multiple myeloma cell lines against the NCATS MIPE library collection: Delta47_JCRB cell viability assay (AID 1918925; also: nearly all actives have a fitted effect of over 45% in size; also: potency is read from the fitted curve at half-maximal effect). An outline of the steps: (§1)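 CellTiter-Glo luminescence (ATP) after 48 h compound exposure, 37C/5% CO2; 500 cells/well; MIPE 4.0 approved/investigational drugs pinned in; DMSO = 100%, media only = 0% viability.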

Experiment [8] is described as follows: Quantitative High-Throughput drug screen in 47 multiple myeloma cell lines against the NCATS MIPE library collection: AMO1_DSMZ cell viability assay (AID 1918927; also: nearly all actives have a fitted effect of over 30% in size; also: potency is read from the fitted curve at half-maximal effect). Summed up:
as §1

Experiment [9] can be described thus: Quantitative High-Throughput drug screen in 47 multiple myeloma cell lines against the NCATS MIPE library collection: Karpas620_DSMZ cell viability assay (AID 1918959). Also: nearly all actives have a fitted effect of over 30% in size. Also: potency is read from the fitted curve at half-maximal effect. Summed up: (§2)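 Inhibition of cell viability is measured here. Each line was plated at 500 cells per well, treated with MIPE 4.0 drugs, kept 48 hours at 37C, then assayed for ATP content by CellTiter-Glo luminescence.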

The nature of experiment [10]: Quantitative High-Throughput drug screen in 47 multiple myeloma cell lines against the NCATS MIPE library collection: KMM1_JCRB cell viability assay (AID 1918960). Also: nearly all actives have a fitted effect of over 30% in size. Also: potency is read from the fitted curve at half-maximal effect.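 As to viability (% of DMSO): 100% = DMSO-treated cells and 0% = medium-only wells.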 Summed up:
(§3)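 ATP readout (CellTiter-Glo), 48 h drug incubation, 37 °C/5% CO2, 500 cells per well; normalisation to DMSO (100%) and media-only (0%) controls.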

The nature of experiment [11]: Quantitative High-Throughput drug screen in 47 multiple myeloma cell lines against the NCATS MIPE library collection: Karpas417_ECACC cell viability assay (AID 1918961). Also: potency is read from the fitted curve at half-maximal effect. Conditions: Karpas417 myeloma viability, CellTiter-Glo ATP luminescence, 48 h; viability (% of DMSO): at 45.8 µM (top of the series) unless noted. An outline of the steps: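 qHTS of the MIPE 4.0 collection: 500 myeloma cells/well, 48 h drug exposure at 37C in 5% CO2, then CellTiter-Glo for 5 min at room temperature before luminescence reading.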
In general terms: In ATP-based viability assays light output follows the ATP content of the culture.

The nature of experiment [12]: Quantitative High-Throughput drug screen in 47 multiple myeloma cell lines against the NCATS MIPE library collection: JIM3_ECACC cell viability assay (AID 1918963; also: nearly all actives have a fitted effect of over 35% in size; also: potency is read from the fitted curve at half-maximal effect). Summed up: as §2
Experiment [13] is described as follows: Quantitative High-Throughput drug screen in 47 multiple myeloma cell lines against the NCATS MIPE library collection: FR4_PLB cell viability assay (AID 1918924; also: nearly all actives have a fitted effect of over 35% in size; also: potency is read from the fitted curve at half-maximal effect). Summed up: as §2
Experiment [14] is described as follows: Quantitative High-Throughput drug screen in 47 multiple myeloma cell lines against the NCATS MIPE library collection: EJM_DSMZ cell viability assay (AID 1918926; also: nearly all actives have a fitted effect of over 30% in size; also: potency is read from the fitted curve at half-maximal effect). Summed up: as §1
Experiment [15] in a line: Quantitative High-Throughput drug screen in 47 multiple myeloma cell lines against the NCATS MIPE library collection: KHM11_PLB cell viability assay (AID 1918962). Also: nearly all actives have a fitted effect of over 35% in size. Also: potency is read from the fitted curve at half-maximal effect. Summed up:
as §2

The nature of experiment [16]: Quantitative High-Throughput drug screen in 47 multiple myeloma cell lines against the NCATS MIPE library collection: ARD_JJKsccE7 cell viability assay (AID 1918929; also: potency is read from the fitted curve at half-maximal effect). Summed up:
as §1

Experiment [17] is described as follows: Quantitative High-Throughput drug screen in 47 multiple myeloma cell lines against the NCATS MIPE library collection: ARP1_JJKsccF8 cell viability assay (AID 1918928; also: nearly all actives have a fitted effect of over 40% in size). Summed up:
as §3

Records with an inconclusive call do not appear. Active and inactive are the calls of the source. Calls follow the shape of the dose curve; as a rule, active = well fitted curve in the direction sought with a large enough effect; inconclusive = small, poorly fitted or top-dose-only effect, or another doubt; inactive = no such curve, though single readings can be large; an effect the other way counts as inactive or inconclusive.

Chain of Metallo-beta-lactamase type 2 (Klebsiella pneumoniae) (C7C422 whole entry, looked up): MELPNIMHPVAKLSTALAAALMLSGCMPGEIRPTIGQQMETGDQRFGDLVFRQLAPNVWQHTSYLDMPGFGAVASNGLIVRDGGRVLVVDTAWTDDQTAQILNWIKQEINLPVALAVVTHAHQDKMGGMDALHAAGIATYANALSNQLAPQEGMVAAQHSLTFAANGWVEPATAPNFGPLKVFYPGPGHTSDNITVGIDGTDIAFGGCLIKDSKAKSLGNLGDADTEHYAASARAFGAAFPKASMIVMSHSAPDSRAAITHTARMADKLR
Chain of Phospholipid hydroperoxide glutathione peroxidase GPX4 (Homo sapiens) (P36969 whole entry, looked up): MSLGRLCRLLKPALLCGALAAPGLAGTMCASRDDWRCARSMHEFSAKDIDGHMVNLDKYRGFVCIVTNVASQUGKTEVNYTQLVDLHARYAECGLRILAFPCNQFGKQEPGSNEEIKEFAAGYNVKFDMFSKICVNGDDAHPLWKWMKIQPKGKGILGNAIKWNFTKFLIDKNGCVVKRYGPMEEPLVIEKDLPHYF
Chain of Glutathione peroxidase 1 (Homo sapiens) (P07203 whole entry, looked up): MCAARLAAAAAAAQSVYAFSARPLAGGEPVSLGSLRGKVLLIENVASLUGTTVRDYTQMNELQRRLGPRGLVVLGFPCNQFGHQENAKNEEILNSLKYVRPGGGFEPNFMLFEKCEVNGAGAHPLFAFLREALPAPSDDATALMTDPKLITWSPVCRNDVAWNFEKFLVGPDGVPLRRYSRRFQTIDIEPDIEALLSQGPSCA

As for `CCc1cncnc1N1CCN(Cc2nc3ccc(C(F)(F)F)cc3[nH]2)CC1`, the molecule was called inactive in experiment [1], in experiment [5] and in experiment [6]. The Potency entry in experiment [2], in experiment [3], in experiment [4] and in [11] was “inactive” throughout. Besides, the Potency is 13.2 µM (active) in [7]; 6.62 µM (active) in experiment [8]; 7.43 µM (active) in [9]; 2.64 µM (active) in experiment [10]; 20.9 µM (active) in [12].

Turning to `NCCCC(N)(C(=O)O)C(F)F` (stereo unspecified), the molecule was called inactive in experiment [1]. The Potency entry in experiment [2], in experiment [3], in [14], in experiment [9] and in experiment [15] was “inactive” in each case. Also, the values for the Potency in experiment [13] and in experiment [12] were 16.6 µM (active) and 13.2 µM (active), respectively.

Take `CN1CCN(CCCN2c3ccccc3Sc3ccc(C(F)(F)F)cc32)CC1`: in experiment [1], the molecule was classed as inactive. Also, the Potency result in experiment [2], in experiment [3], in [13], in experiment [14], in experiment [8] and in experiment [16] was “inactive” throughout. Further, the Potency entry in experiment [10] was “inactive”. In addition, the viability (% of DMSO) in [11] was 113% (active). Also, the Potency in [15] was 10.5 µM (active); in experiment [12], 8.33 µM (active).

With `CS(=O)(=O)c1cccc(CNc2nc(Nc3ccc4c(c3)CCC(=O)N4)ncc2C(F)(F)F)c1`, the outcome in [1] and in [5] was inactive. Also, the Potency result in [2] and in experiment [3] was “inactive” each time. Besides, the Potency in experiment [7] was 18.7 µM (active); in experiment [8], 9.35 µM (active); in experiment [16] it was 5.9 µM (active); in experiment [9], 4.69 µM (active); in experiment [10] it was 4.18 µM (active); in [11], 2.64 µM (active). Further, the values for the Potency in experiment [15] and in experiment [12] were 14.8 µM (active) and 18.7 µM (active), respectively.

Consider `Oc1ccc(C2CNCCc3c2cc(O)c(O)c3Cl)cc1` (stereo unspecified), for which the result in experiment [1] was inactive. Also, the Potency result in experiment [2], in experiment [3], in [13], in experiment [14], in [8] and in [16] was “inactive” in each case. Moreover, the Potency result in experiment [9], in experiment [10] and in experiment [12] was “inactive” each time.

In the case of `CC(C)(C)NCC(O)c1ccc(O)c(CO)c1` (stereo unspecified), the molecule was classed as inactive in experiment [1]. Moreover, the Potency entry in experiment [2], in experiment [3], in [13], in experiment [7], in experiment [14] and in experiment [8] was “inactive” each time. The Potency result in experiment [9], in experiment [15] and in experiment [12] was “inactive” each time. In addition, the Potency in experiment [16] is 0.0526 µM (active).

For `Cc1ccccc1C(OCCN(C)C)c1ccccc1` (stereo unspecified), the call in [1] was inactive. Further, the Potency result in experiment [2], in experiment [3], in experiment [13], in [14], in experiment [8] and in experiment [17] was “inactive” throughout. Also, the Potency entry in [16], in experiment [9], in [10], in experiment [15] and in experiment [12] was “inactive” in each case.

For the molecule `C[C@]12CCC(=O)C=C1CC[C@@H]1[C@@H]2[C@@H](O)C[C@@]2(C)[C@H]1CC[C@]2(O)C(=O)CO`, in experiment [1], the outcome was inactive. In addition, the Potency entry in experiment [2] and in experiment [3] was “inactive” in each case.

On to `Cc1ccc(N(CC2=NCCN2)c2cccc(O)c2)cc1`, for which the outcome in experiment [1] was inactive. For the same molecule, the Potency entry in experiment [2], in experiment [3] and in experiment [15] was “inactive” each time. For the same molecule, the Potency in experiment [13] was 20.9 µM (active); in experiment [8], 23.5 µM (active).

Turning to `Cc1cn[nH]c1`, the result in [1] was inactive. Besides, the Potency result in [2] and in experiment [3] was “inactive” each time. Also, the Potency in experiment [13] is 0.0526 µM (active); in experiment [14], 0.105 µM (active); in [10] it was 0.526 µM (active).
